Our source for the PBM binding z-score values is the supplement of paper PMC6555819.

The test system of the first assay is RXRa DBDmut IVT, anti-RXR (DBD mutation: RXRa K156A/R161A, NR concentration 90 nM). Put plainly: PBM binding z-score (relative to random genomic background probes); higher = stronger binding; sequences stand for … in GC…GCGATTGACAGCGTAGAATGAAGG
The gist of the method:
(§1)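 Binding z-scores were set against random background probes. The data came from custom Agilent 4×180K protein-binding microarrays carrying double-stranded probes with 34-nt variable regions, incubated 1 h with ligand-free nuclear receptor dimers. Partner-specific antibodies detected binding, and scanned fluorescence was regression-normalized.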
Sequence CATGCTAGGTCAATGGTCAGCTAAAGCAGCTCGC showed a PBM binding z-score of 1.63.

TTACCAAGGTGAAGGTCGTTGACCCCTCTGTAGA: the PBM binding z-score worked out at 0.133.

TTACCAGGGTGAGCTGAGGTCGTTGATCCAACTC displayed a PBM binding z-score of -0.148.

CCTACTGGGCCCTCAGGTCATTGATATCAACGTT had a PBM binding z-score of -0.149.

Take ACTAGCAGGCTAAGGGTCACTCAAGATTAGTCCG: the PBM binding z-score is 0.904.

TCTTTTAGATCAGCAGGTTAAGAAAGCTGGCCAA yielded a PBM binding z-score of 1.02.

For AGAATGAGGTTATTAAGTTCAGGGAATTGCGGTC, the PBM binding z-score is 3.07.

Turning to CGGCCTAGGTCAGGGCCAGTATAGGAGGAACGTT, the PBM binding z-score was -0.731.

As for ACTATTAGTTGACTGAGGGCAACCGATACGACGC, the PBM binding z-score was 1.

CATTACGGGTCACGAGGTTATAGCACGACGAGCG: the PBM binding z-score was determined as 2.21.

As for CTACCAAGGTGAACAAGGTCATTGATTACTATTC, the PBM binding z-score is 2.28.

Sequence TCTGCTAGTTCAGTTGGTCAGCTAACGAGCTGCC had a PBM binding z-score of 0.659.

Sequence GCTAGTTGGTCAGTAAAAGGTCACAAACCGGTCG had a PBM binding z-score of 0.203.

Sequence ATCGAGAGGTCGTGAGGTGAGTATACAGAAAGGC came in with a PBM binding z-score of 1.43.

CGTCCAAGGTCAAACGTCAGTGAAGAGATGACGG: the PBM binding z-score came out at 3.98.

The sequence ATTTCTAGGTAACCAAGTTCAGTGAATGCCGAAC yielded a PBM binding z-score of 0.875.

In the case of CGTCAAAGTTCACGGTAACGTAACAGAAAGCAGC, the PBM binding z-score is 4.62.

TTACCAAGGTGAAAGGTCGTAGATGCACGCCTTG: the PBM binding z-score is -0.0824.

In turn, ATATCTAGGTAACCAAGTTCAGTGAATGCCGAAC had a PBM binding z-score of 0.824.

The sequence ATCTCAAGGTAAAGTTCAGTGAAAGATCGATAGA displayed a PBM binding z-score of 1.69.

For CCTACTGGGCCATCAGGGCATTGATATCAACGTT, the PBM binding z-score was -0.959.

With CCTATGAGTTGACCATAAGGGCAACCGAAGCTCG, the PBM binding z-score came to 0.755.

With TCTGCTAGGTGAGTTGGTCAGCTAACGAGCTGCC, the PBM binding z-score was -0.485.

GGAACGAGGGCAAAGTTGCTAGCATCTGTCGACG returned a PBM binding z-score of 2.63.

ATCGCTAGGTAAGACTCAGTTCAGTGAAGAACGC gave a PBM binding z-score of -0.408.

For the sequence ATCTCAAGGTAACAAGTTCAGTGAAAGAGAGGAC, the PBM binding z-score turned out to be 1.34.

CCTTACGGCTCACTGACAGGTTATAGCATTTGGA came in with a PBM binding z-score of 0.689.

TCTATTGGTTGAAGGGCAACCGACGAGTCCGTTT returned a PBM binding z-score of 1.37.

For TCTATTAGTTGAAGCGCAACCGACGAGTCCGTTT, the PBM binding z-score amounted to 1.16.

The sequence CGCCCAAGGTCATAGGAGGTCAGTGAAGACAGAT registered a PBM binding z-score of 3.41.

Sequence ATATCTAGGTTAAGGGTCATTCAGGTTGGTTCGC displayed a PBM binding z-score of 2.66.

Regarding CAAACTAGGTCACGAAAGGTCAAAGTAGAATGAC, the PBM binding z-score is 2.39.

ACTATTAGTTGACTTAGGGCAACCGGTACGACGC gave a PBM binding z-score of 0.426.

In the case of CAAACTAGGTCAAAGTCAAAGTCGGTTTGTGCCA, the PBM binding z-score came to 2.32.

CCTACTGGGCCATTCAGAGGTCATTTATCATATG: the PBM binding z-score was found to be 1.47.

TCATATAGGTAAATGCTAGGTTAAAGTCCGATCT yielded a PBM binding z-score of 1.74.

As for TTACCAAGGTGAGGGTCGTTGATCCCTCTGTAGA, the PBM binding z-score is -0.138.

With CCTAGCAGGCCAGGGTCAATCAAGCATTTCGCTT, the PBM binding z-score was determined as 0.381.

Sequence TCTCAAAGTTCAAAGGTAACGTAAGTATCCACAC had a PBM binding z-score of 4.59.

ATATGTAGGTTATCGGGTCATTTAGTTTGCGCAT had a PBM binding z-score of 1.69.

The test system of the next assay is RXRa homodimer (NR concentration 180 nM). The description is as above. The gist of the method: as §1
Sequence CATGCTAGGTCAATGGTCAGCTAAAGCAGCTCGC registered a PBM binding z-score of 2.29.

In turn, TTACCAAGGTGAAGGTCGTTGACCCCTCTGTAGA displayed a PBM binding z-score of 4.95.

In turn, TTACCAGGGTGAGCTGAGGTCGTTGATCCAACTC returned a PBM binding z-score of 1.37.

For the sequence CCTACTGGGCCCTCAGGTCATTGATATCAACGTT, the PBM binding z-score worked out at 0.755.

Consider ACTAGCAGGCTAAGGGTCACTCAAGATTAGTCCG, for which the PBM binding z-score is 4.18.

Consider TCTTTTAGATCAGCAGGTTAAGAAAGCTGGCCAA, for which the PBM binding z-score worked out at 0.581.

On to AGAATGAGGTTATTAAGTTCAGGGAATTGCGGTC, for which the PBM binding z-score amounted to 2.52.

Turning to CGGCCTAGGTCAGGGCCAGTATAGGAGGAACGTT, the PBM binding z-score is 1.5.

As for ACTATTAGTTGACTGAGGGCAACCGATACGACGC, the PBM binding z-score was 0.572.

Turning to CATTACGGGTCACGAGGTTATAGCACGACGAGCG, the PBM binding z-score is 8.02.

Turning to CTACCAAGGTGAACAAGGTCATTGATTACTATTC, the PBM binding z-score amounted to 4.27.

The sequence TCTGCTAGTTCAGTTGGTCAGCTAACGAGCTGCC returned a PBM binding z-score of -0.391.

Sequence GCTAGTTGGTCAGTAAAAGGTCACAAACCGGTCG yielded a PBM binding z-score of 4.8.

Regarding ATCGAGAGGTCGTGAGGTGAGTATACAGAAAGGC, the PBM binding z-score was determined as 4.24.

In turn, CGTCCAAGGTCAAACGTCAGTGAAGAGATGACGG came in with a PBM binding z-score of 6.29.

ATTTCTAGGTAACCAAGTTCAGTGAATGCCGAAC registered a PBM binding z-score of 0.621.

With CGTCAAAGTTCACGGTAACGTAACAGAAAGCAGC, the PBM binding z-score amounted to 6.17.

TTACCAAGGTGAAAGGTCGTAGATGCACGCCTTG registered a PBM binding z-score of 6.49.

As to ATATCTAGGTAACCAAGTTCAGTGAATGCCGAAC, the PBM binding z-score was determined as 0.83.

ATCTCAAGGTAAAGTTCAGTGAAAGATCGATAGA: the PBM binding z-score was determined as 1.76.

CCTACTGGGCCATCAGGGCATTGATATCAACGTT returned a PBM binding z-score of -0.308.

CCTATGAGTTGACCATAAGGGCAACCGAAGCTCG displayed a PBM binding z-score of 0.985.

Turning to TCTGCTAGGTGAGTTGGTCAGCTAACGAGCTGCC, the PBM binding z-score was -0.331.

Consider GGAACGAGGGCAAAGTTGCTAGCATCTGTCGACG, for which the PBM binding z-score worked out at 1.07.

Consider ATCGCTAGGTAAGACTCAGTTCAGTGAAGAACGC, for which the PBM binding z-score was -0.428.

ATCTCAAGGTAACAAGTTCAGTGAAAGAGAGGAC returned a PBM binding z-score of 1.23.

Turning to CCTTACGGCTCACTGACAGGTTATAGCATTTGGA, the PBM binding z-score is 0.388.

Turning to TCTATTGGTTGAAGGGCAACCGACGAGTCCGTTT, the PBM binding z-score came to 0.744.

In turn, TCTATTAGTTGAAGCGCAACCGACGAGTCCGTTT had a PBM binding z-score of 0.302.

With CGCCCAAGGTCATAGGAGGTCAGTGAAGACAGAT, the PBM binding z-score worked out at 6.07.

Consider ATATCTAGGTTAAGGGTCATTCAGGTTGGTTCGC, for which the PBM binding z-score stood at 5.68.

CAAACTAGGTCACGAAAGGTCAAAGTAGAATGAC: the PBM binding z-score turned out to be 8.5.

Turning to ACTATTAGTTGACTTAGGGCAACCGGTACGACGC, the PBM binding z-score was 0.446.

As to CAAACTAGGTCAAAGTCAAAGTCGGTTTGTGCCA, the PBM binding z-score came out at 3.11.

The sequence CCTACTGGGCCATTCAGAGGTCATTTATCATATG returned a PBM binding z-score of 3.27.

TCATATAGGTAAATGCTAGGTTAAAGTCCGATCT registered a PBM binding z-score of 0.914.

Take TTACCAAGGTGAGGGTCGTTGATCCCTCTGTAGA: the PBM binding z-score was found to be 1.37.

In turn, CCTAGCAGGCCAGGGTCAATCAAGCATTTCGCTT gave a PBM binding z-score of 4.06.

As for TCTCAAAGTTCAAAGGTAACGTAAGTATCCACAC, the PBM binding z-score is 7.17.

Consider ATATGTAGGTTATCGGGTCATTTAGTTTGCGCAT, for which the PBM binding z-score stood at 3.5.
